Here are results for 8 compounds from PubChem BioAssay (Tox21).

A number with no mark means an inactive call. Inconclusive results are not listed. The source made the active and inactive calls. Unless noted, the call rests on the fitted dose curve.

Assay [1] is described as follows: Nuclear factor erythroid 2-related factor 2/antioxidant responsive element (Nrf2/ARE) small molecule agonists: qHTS cell viability counter screen in human keratinocytes (AID 1919968; active means well fitted curve in the direction sought with a large enough effect in the repeat runs; an effect the other way counts as inactive or inconclusive; further: nearly all actives have a fitted effect of over 55% in size). A digest of the protocol:
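Viability counter-screen: KeratinoSens reporter cells, DMSO-delivered compounds, 23 h at 37 C, CellTiter-Fluor fluorescence.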
(In general: Quantitative high-throughput screening tests each substance at several concentrations.)

A short description of assay [2]: Nuclear factor erythroid 2-related factor 2/antioxidant responsive element (Nrf2/ARE) small molecule agonists: luciferase reporter gene qHTS assay in human keratinocytes (AID 1919969; further: nearly all actives have a fitted effect of over 35% in size; further: potency means the concentration at half of the fitted maximal effect). (A reporter such as luciferase makes a cellular process visible.)
Assay [3] has as its target Gonadotropin-releasing hormone receptor (Homo sapiens) (UniProt P30968). Nature of the assay: Human gonadotropin-releasing hormone receptor (GnRHR) small molecule agonists, calcium flux assay in GnRHR-HEK293 cells (AID 1920063). Further: nearly all actives have a fitted effect of over 35% in size. A digest of the protocol:
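Tox21-format agonist screen using human GnRHR-expressing HEK293 cells and a fluorescent calcium dye; kinetic 3-min fluorescence reading after compound addition, 15-point concentration series run in triplicate.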
In general terms: Calcium assays in cells follow changes in intracellular calcium, usually with a dye or a luminescent sensor.

Assay [4] deals with KiSS-1 receptor (Homo sapiens) (UniProt Q969F8). The assay can be described thus: Human kisspeptin (KISS1R) small molecule agonists, calcium flux assay in KISS1R-HEK293 cells (AID 1920064; active means well fitted curve in the direction sought with a large enough effect in the repeat runs; an effect the other way counts as inactive or inconclusive). A digest of the protocol: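 Intracellular calcium mobilization in KISS1R-HEK293 cells was recorded by fluorescence (Ex/Em 480/540) for 3 min following compound addition to cells pre-loaded 1 h with calcium dye.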
Chain of KiSS-1 receptor (Homo sapiens) (Q969F8 whole entry, looked up): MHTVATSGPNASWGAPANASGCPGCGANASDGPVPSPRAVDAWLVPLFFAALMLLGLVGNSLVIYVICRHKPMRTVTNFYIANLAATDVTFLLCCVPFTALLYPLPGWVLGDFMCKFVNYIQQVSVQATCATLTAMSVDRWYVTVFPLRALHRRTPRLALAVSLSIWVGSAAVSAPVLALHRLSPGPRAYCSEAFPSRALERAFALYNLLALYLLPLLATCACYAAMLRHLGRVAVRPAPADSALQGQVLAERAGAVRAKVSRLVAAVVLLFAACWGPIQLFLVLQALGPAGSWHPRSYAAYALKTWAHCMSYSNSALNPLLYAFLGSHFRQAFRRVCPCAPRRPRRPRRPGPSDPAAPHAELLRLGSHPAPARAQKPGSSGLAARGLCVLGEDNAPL

Assay [5] can be described thus: G protein-coupled receptor (GPCR) small molecule agonists, calcium flux assay: HEK293 wild type cell line counter screen (AID 1920065). A digest of the protocol: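 In this agonist-mode screen, ATP is the positive control and DMSO the vehicle. Cells grow 18 h before a 1 h dye incubation at 37 C; signal is taken at Ex/Em 480/540 over 3 min.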
The nature of assay [6]: p53 small molecule agonists, cell-based qHTS assay with human liver microsomes: qHTS cell viability counter screen (AID 1963579). Further: nearly all actives have a fitted effect of over 45% in size. A digest of the protocol:
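p53RE-bla cells, 4,000/well, dosed 5 hours after plating, with human liver microsomes (0.5 mg/mL final) plus NADPH (0.5 mg/mL final), 16 hours at 37 C. Viability read as CellTiter-Glo luminescence after 30 min at room temperature.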

Assay [7] in a line: p53 small molecule agonists, cell-based qHTS assay with rat liver microsomes: qHTS cell viability counter screen (AID 1963580). Further: nearly all actives have a fitted effect of over 45% in size. A digest of the protocol:
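Intracellular ATP, by CellTiter-Glo luminescence, defines viability. HCT-116 p53RE-bla cells, 4,000 per well, were compound-treated in the presence of rat liver microsomes and NADPH for 16 h at 37 C.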

Assay [8] deals with 5-hydroxytryptamine receptor 2A (Homo sapiens) (UniProt P28223). The assay can be described thus: 5-hydroxytryptamine receptor 2A (HTR2A) small molecule antagonists, cell-based qHTS assay (AID 1963586). Further: nearly all actives have a fitted effect of over 45% in size. A digest of the protocol:
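Antagonist-mode intracellular calcium assay: DOI (4 nM) added after 5 min compound pre-incubation at room temperature to dye-loaded HTR2A-CHO cells. Fluorescence followed for 3 min, sampled every second.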

For assay [9] the target is unchanged. The assay can be described thus: 5-hydroxytryptamine receptor 2A (HTR2A) small molecule agonists, cell-based qHTS assay (AID 1963587). Further: nearly all actives have a fitted effect of over 30% in size. A digest of the protocol: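 Kinetic calcium-flux fluorescence (2 min, 1 sec intervals) after compound addition in agonist mode. HTR2A-CHO cells were cultured 18 h, then dye-loaded 1 h at 37 C.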
Assay [10] deals with Muscarinic acetylcholine receptor M1 (Homo sapiens) (UniProt P11229). Nature of the assay: Cholinergic receptor muscarinic 1 (CHRM1) small molecule antagonists, cell-based qHTS assay (AID 1963588). Further: nearly all actives have a fitted effect of over 40% in size. A digest of the protocol:
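CHRM1-CHO calcium-flux assay, antagonist mode. Cells were seeded 18 h, dye-loaded 1 h at 37 C and given compound for 5 min at RT, then acetylcholine was added at 50nM. FDSS fluorescence was read 3 min; 15 concentrations, three runs.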

For assay [11] the target is unchanged. Nature of the assay: Cholinergic receptor muscarinic 1 (CHRM1) small molecule agonists, cell-based qHTS assay (AID 1963589). Further: nearly all actives have a fitted effect of over 35% in size. A digest of the protocol:
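Stable CHRM1-CHO cells (human receptor) were incubated 18 h, dye-loaded for 1 h at 37 C and exposed to test compounds for agonist activity, with calcium-dependent fluorescence followed kinetically.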

Assay [12] in a line: cAMP Responsive Elements (CRE) small molecule agonists, cell-based qHTS assay (AID 1963590). A digest of the protocol: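 FRET-based beta-lactamase readout (LiveBLAzer B/G, 2 h RT) quantified CRE activation in HEK 293T CRE-bla cells after 3 h treatment with DMSO-dissolved compounds.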
The nature of assay [13]: cAMP Responsive Elements (CRE) small molecule antagonists, cell-based qHTS assay (AID 1963591; active means well fitted inhibition curve with a large enough effect in the signal ratio in the repeat runs, not every such curve was filed as active; the % refers to the signal ratio). A digest of the protocol: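 qHTS in CRE-bla HEK 293T cells: compound in DMSO, then 0.25 uM NKH477 (final), 3 h at 37 °C/5% CO2; beta-lactamase FRET read-out after 2 h substrate incubation.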
The target in assay [14] is Beta-2 adrenergic receptor (Homo sapiens) (UniProt P07550). Nature of the assay: Adrenergic beta2 receptor (ADRB2) small molecule antagonists, cell-based qHTS assay (AID 1963592). Further: series mostly up to about 92 µM; nearly all actives have a fitted effect of over 50% in size. A digest of the protocol:
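Cells (CHO, stable ADRB2 overexpression) incubated 18-20hr at 37C; compounds added from DMSO; agonist mix (1nM isoproterenol, 100uM IBMX, 25uM Ro-20-1724) added; 0.5hr RT; d2-cAMP and anti-cAMP-cryptate added; 1hr RT; 665/615 nm read.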

The target in assay [15] is D(2) dopamine receptor (Homo sapiens) (UniProt P14416). The assay can be described thus: Dopamine D2 receptor (DRD2) small molecule agonists, cell-based qHTS assay (AID 1963594). Further: nearly all actives have a fitted effect of over 35% in size. A digest of the protocol: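 cAMP accumulation in DRD2-HEK293 cells measured by HTRF after 1 h detection; compounds added 10 min before NKH477 (200nM […]) forskolin-analogue stimulation, 30 min at room temperature, with Ro20-1724 present at 0.1 mM final.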
Chain of D(2) dopamine receptor (Homo sapiens) (P14416 whole entry, looked up): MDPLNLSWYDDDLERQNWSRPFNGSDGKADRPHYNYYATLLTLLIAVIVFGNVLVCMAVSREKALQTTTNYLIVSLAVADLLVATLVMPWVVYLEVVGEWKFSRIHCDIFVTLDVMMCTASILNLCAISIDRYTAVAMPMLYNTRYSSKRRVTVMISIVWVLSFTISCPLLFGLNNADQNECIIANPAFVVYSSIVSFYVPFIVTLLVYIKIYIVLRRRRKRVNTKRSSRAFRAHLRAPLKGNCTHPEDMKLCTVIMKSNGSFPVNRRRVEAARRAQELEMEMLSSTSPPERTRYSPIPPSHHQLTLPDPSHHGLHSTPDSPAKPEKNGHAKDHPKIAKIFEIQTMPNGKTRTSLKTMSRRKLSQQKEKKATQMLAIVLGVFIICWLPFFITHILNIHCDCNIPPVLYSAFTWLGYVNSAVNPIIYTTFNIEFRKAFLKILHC

The nature of assay [16]: p53 small molecule agonists, cell-based qHTS assay: qHTS cell viability counter screen (AID 1963581). Further: nearly all actives have a fitted effect of over 45% in size. A digest of the protocol:
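Compounds are pinned onto HCT-116 p53RE-bla cells and left 16 h at 37 C. Following the reporter FRET read, ATP is quantified by CellTiter-Glo luminescence after 30 min at room temperature.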

The target in assay [17] is D(2) dopamine receptor (Homo sapiens) (UniProt P14416). Nature of the assay: Dopamine D2 receptor (DRD2) small molecule antagonists, cell-based qHTS assay (AID 1963595; active means well fitted inhibition curve with a large enough effect in the signal ratio in the repeat runs, with a control signal flat; the % refers to the signal ratio). A digest of the protocol: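 DRD2-HEK293; 0.1 mM Ro20-1724; cpd 10 min RT; NKH477 200 nM + quinpirole 12 nM, 30 min RT; HTRF cAMP (cAMP-d2/anti-cAMP cryptate), 665/620 nm ratio after 1 h.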
Assay [18] addresses Beta-2 adrenergic receptor (Homo sapiens) (UniProt P07550). Nature of the assay: Adrenergic beta2 receptor (ADRB2) small molecule agonists, cell-based qHTS assay (AID 1963593).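 Further: CHO cells stably overexpressing human ADRB2.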 A digest of the protocol:
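CHO cells stably over-expressing ADRB2 were plated overnight at 37C, then dosed with compounds plus a stimulation mix containing 100uM IBMX and 25uM Ro-20-1724 for 0.5hr at room temperature. cAMP was measured by HTRF competition, 1hr.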

Assay [19] can be described thus: p53 small molecule agonists, cell-based qHTS assay (AID 1963582; active means well fitted activation curve with a large enough effect in the signal ratio in the repeat runs, not every such curve was filed as active; the % refers to the signal ratio). A digest of the protocol: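 Agonist activity was scored from beta-lactamase FRET fluorescence in p53RE-bla cells treated 16 h at 37 C with compounds in DMSO, substrate incubation being 2 h at room temperature.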

Chain of Beta-2 adrenergic receptor (Homo sapiens) (P07550 whole entry, looked up): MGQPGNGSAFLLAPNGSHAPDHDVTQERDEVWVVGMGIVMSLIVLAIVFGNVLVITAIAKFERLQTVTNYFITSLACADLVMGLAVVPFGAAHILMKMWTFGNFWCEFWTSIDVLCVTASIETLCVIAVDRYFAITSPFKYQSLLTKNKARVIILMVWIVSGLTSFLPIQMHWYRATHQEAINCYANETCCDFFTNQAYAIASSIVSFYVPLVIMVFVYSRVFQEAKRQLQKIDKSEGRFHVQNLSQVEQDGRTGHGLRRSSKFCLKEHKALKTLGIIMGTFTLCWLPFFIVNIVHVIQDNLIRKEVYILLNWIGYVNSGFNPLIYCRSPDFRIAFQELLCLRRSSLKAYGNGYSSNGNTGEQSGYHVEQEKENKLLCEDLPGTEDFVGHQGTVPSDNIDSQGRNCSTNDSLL
Chain of 5-hydroxytryptamine receptor 2A (Homo sapiens) (P28223 whole entry, looked up): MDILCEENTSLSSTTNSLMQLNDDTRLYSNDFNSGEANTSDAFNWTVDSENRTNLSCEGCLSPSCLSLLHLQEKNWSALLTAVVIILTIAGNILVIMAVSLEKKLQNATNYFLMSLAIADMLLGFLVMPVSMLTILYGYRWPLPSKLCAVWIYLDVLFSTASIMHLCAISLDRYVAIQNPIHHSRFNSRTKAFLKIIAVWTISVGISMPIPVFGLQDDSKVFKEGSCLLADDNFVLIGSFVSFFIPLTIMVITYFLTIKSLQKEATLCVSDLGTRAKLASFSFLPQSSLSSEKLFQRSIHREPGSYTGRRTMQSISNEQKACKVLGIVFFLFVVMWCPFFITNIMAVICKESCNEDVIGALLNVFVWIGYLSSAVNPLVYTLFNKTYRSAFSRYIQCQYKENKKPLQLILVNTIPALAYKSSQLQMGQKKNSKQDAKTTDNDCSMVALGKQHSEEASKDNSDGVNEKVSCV
Chain of Muscarinic acetylcholine receptor M1 (Homo sapiens) (P11229 whole entry, looked up): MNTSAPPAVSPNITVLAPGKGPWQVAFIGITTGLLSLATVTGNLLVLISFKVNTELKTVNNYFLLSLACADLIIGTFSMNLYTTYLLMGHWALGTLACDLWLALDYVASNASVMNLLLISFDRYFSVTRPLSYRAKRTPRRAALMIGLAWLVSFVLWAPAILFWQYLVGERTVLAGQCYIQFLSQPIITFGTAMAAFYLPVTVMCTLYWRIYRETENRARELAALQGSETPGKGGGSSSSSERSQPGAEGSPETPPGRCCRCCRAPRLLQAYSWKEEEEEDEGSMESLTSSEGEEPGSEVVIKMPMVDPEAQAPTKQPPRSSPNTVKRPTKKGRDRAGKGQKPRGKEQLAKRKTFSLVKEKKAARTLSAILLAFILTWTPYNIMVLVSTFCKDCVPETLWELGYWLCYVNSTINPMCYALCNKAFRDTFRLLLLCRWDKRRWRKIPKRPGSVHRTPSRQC
Chain of Gonadotropin-releasing hormone receptor (Homo sapiens) (P30968 whole entry, looked up): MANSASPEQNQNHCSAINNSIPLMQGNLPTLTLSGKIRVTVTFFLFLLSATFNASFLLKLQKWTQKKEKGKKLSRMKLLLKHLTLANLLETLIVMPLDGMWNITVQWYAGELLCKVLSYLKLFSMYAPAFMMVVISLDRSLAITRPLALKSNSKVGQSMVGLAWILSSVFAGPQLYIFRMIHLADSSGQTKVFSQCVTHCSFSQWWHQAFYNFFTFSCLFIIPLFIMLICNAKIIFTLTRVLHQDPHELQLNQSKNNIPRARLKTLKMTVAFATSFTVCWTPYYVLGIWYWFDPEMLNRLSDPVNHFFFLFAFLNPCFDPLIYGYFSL

Regarding `CN(C1CCCCC1)C1CCCCC1`, the Potency entry in assay [1], in assay [2], in [3], in assay [4], in assay [5] and in [6] was “inactive” throughout. Also, the Potency entry in assay [7], in assay [8], in assay [9], in assay [10], in assay [11] and in assay [12] was “inactive” in each case. Moreover, the Potency entry in assay [13], in [14] and in [15] was “inactive” in each case.

Regarding `C[C@]12CC[C@H]3[C@@H](CCC4=CC(=O)CC[C@@]43C)[C@@H]1CC[C@@H]2O`, the Potency result in assay [1], in assay [2], in assay [3], in assay [4], in [5] and in [6] was “inactive” throughout. The Potency entry in assay [7], in assay [16], in assay [14], in assay [15] and in assay [17] was “inactive” in each case.

Consider `CC(C)(C)N(NC(=O)c1ccc(Cl)cc1)C(=O)c1ccccc1`, for which the Potency result in [1], in assay [2], in [3], in assay [4], in assay [5] and in assay [6] was “inactive” throughout. Moreover, the Potency entry in assay [7], in [16], in assay [8], in assay [9], in assay [13] and in [18] was “inactive” throughout. Further, the Potency entry in assay [15] and in assay [17] was “inactive” in each case.

Take `c1ccc(Nc2ccc(Nc3ccccc3)cc2)cc1`: the Potency entry in [1], in [3], in assay [4], in assay [5], in assay [6] and in [7] was “inactive” each time. Moreover, the Potency result in [16], in assay [12], in [13], in assay [14] and in assay [17] was “inactive” each time. Besides, the Potency in [2] is 27.2 µM (active).

On to `COP(=O)(OC)O/C(C)=C/C(=O)N(C)C`, for which the Potency entry in assay [1], in assay [2], in assay [3], in assay [4], in [5] and in assay [6] was “inactive” in each case. In addition, the Potency entry in assay [7], in assay [19], in [8], in [9], in [10] and in [11] was “inactive” each time. Also, the Potency result in [12], in [13], in [14], in assay [18], in assay [15] and in assay [17] was “inactive” in each case.

Consider `CN1C(=S)CN=C(c2ccccc2)c2cc(Cl)ccc21`, for which the Potency entry in assay [1], in [2], in assay [3], in assay [4], in assay [5] and in assay [6] was “inactive” throughout. The Potency result in assay [7], in assay [16], in assay [8], in [9], in assay [11] and in [12] was “inactive” throughout. Besides, the Potency result in assay [13], in [14], in assay [18], in [15] and in assay [17] was “inactive” in each case.

In the case of `CC(Oc1cc(Cl)c(Cl)cc1Cl)C(=O)O` (configuration not stated), the Potency entry in assay [1], in [2], in assay [3], in assay [4], in assay [5] and in assay [6] was “inactive” in each case. The Potency result in assay [7], in assay [16], in assay [8], in [9], in [11] and in [14] was “inactive” throughout. The Potency result in assay [15] and in [17] was “inactive” each time.

In the case of `BrCC1CO1` (configuration not stated), the Potency result in assay [1], in assay [2], in assay [3], in assay [4], in assay [5] and in [6] was “inactive” in each case. Moreover, the Potency entry in [7], in assay [8], in assay [9], in assay [10], in [11] and in [12] was “inactive” each time. Besides, the Potency result in assay [13], in assay [14], in assay [15] and in [17] was “inactive” each time.
